We go through 98 molecules from PubChem BioAssay AID1274 (Emory University Molecular Libraries Screening Center, 2008).

Out of some 220,000 compounds screened, about 1,100 (0.5%) were called active. The full list was thinned out, with actives kept by preference. Values without a mark were called inactive.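 How the source made its calls: active means inhibition above about 30% (limit read from the data); inactive means the rest.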

Neutrophil cytosol factor 1 (Homo sapiens), sequence (P14598 whole entry, looked up): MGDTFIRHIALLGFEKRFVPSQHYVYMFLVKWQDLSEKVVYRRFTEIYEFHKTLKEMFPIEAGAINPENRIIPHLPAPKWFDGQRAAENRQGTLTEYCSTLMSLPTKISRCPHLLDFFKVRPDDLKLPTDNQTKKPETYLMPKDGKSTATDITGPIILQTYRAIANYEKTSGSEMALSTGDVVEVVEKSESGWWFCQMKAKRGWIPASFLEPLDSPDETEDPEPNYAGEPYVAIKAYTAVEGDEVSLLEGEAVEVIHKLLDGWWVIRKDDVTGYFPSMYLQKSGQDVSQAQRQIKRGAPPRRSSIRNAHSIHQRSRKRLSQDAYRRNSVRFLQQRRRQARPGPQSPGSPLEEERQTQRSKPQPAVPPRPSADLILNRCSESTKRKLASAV

This test addresses Neutrophil cytosol factor 1 (Homo sapiens) (UniProt P14598). Nature of the test: p47phox/p22phox peptide binding inhibitors, primary screen, biochemical, uHTS, NADPH oxidase regulatory subunit (AID 1274).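 Further: 0% = p47phox with labelled peptide and 100% = labelled peptide alone.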 The settings on record: fluorescence polarization, 2 h, at 24.7 µM, hits give high values. (In fluorescence polarisation assays a small probe gives low polarisation when free and higher when bound to something large.)
Consider `Cn1c(SCC(=O)OC2CCCCC2)nnc1-c1ccc(S(=O)(=O)N2CCCC2)cc1`, for which the inhibition was -1.77%.

For the molecule `O=C(Cc1cccs1)Nc1nnc(SCc2ccc(F)cc2)s1`, the inhibition is -11.1%.

`CC(C)Cc1nn2c(=O)cc(O)nc2s1`: the inhibition is -2.97%.

`CC(C)(C)NC(=O)/C(=C/c1cccnc1)NC(=O)c1ccco1`: the inhibition was -7.92%.

Regarding `Cc1nn(Cc2ccccc2)c(C)c1C(=O)NCCN1C(=O)S/C(=C\c2ccc(F)cc2)C1=O`, the inhibition was 19.6%.

Turning to `CC(C)CNC(=O)COC(=O)c1ccccc1OCC(=O)Nc1ccc(Br)cc1`, the inhibition was 0.42%.

For the molecule `Cc1ccc(Nc2nc(Cl)c(C=O)s2)cc1`, the inhibition is -45%.

In the case of `Cc1ccccc1Nc1scc(-c2ccc(Br)cc2)[n+]1-c1ccccc1C`, the inhibition was -1.63%.

Consider `CC(C)OCCCNc1ncnc2c1[nH]c1ccc(F)cc12`, for which the inhibition was -10.6%.

For the molecule `Oc1c(C=Nc2cccc3nsnc23)ccc2ccccc12`, the inhibition is -51.3%.

For the molecule `CC1=NN(C(=O)c2ccccc2Br)C(O)(c2cccnc2)C1` (stereo not drawn), the inhibition is 1.24%.

Turning to `O=C(NCCc1c[nH]c2ccccc12)C(=O)NCC1CCCO1` (stereo not drawn), the inhibition is -9.36%.

In the case of `S=c1[nH]nc(Nc2ccccc2)s1`, the inhibition is 6.03%.

For the molecule `COc1ccccc1-n1ccnc1SCC(=O)NC(C)(C)C`, the inhibition was 130% (active).

With `COc1cccc(-n2c(SCC(=O)c3c[nH]c4ccccc34)nc3ccccc3c2=O)c1`, the inhibition was -14.5%.

For the molecule `O=C1CC(c2ccccc2)=NN1c1ccc([N+](=O)[O-])cc1`, the inhibition is -0.56%.

With `c1csc(-c2nnc(COc3ncnc4sccc34)o2)c1`, the inhibition is -9.61%.

With `O=C(/C=C/c1ccccc1)Nc1nnc(SCC(=O)c2ccc3ccccc3c2)s1`, the inhibition was -19.6%.

Turning to `O=C(O)CCC(=O)Nc1ccc(N2CCOCC2)cc1`, the inhibition is -1.84%.

Consider `CCOC(=O)C1CCN(c2ncnc3c2oc2ccc(Br)cc23)CC1`, for which the inhibition was 48.6% (active).

In the case of `CCn1c(CNS(=O)(=O)c2ccc(Cl)cc2)n[nH]c1=S`, the inhibition is -6.22%.

Consider `CCOC(=O)N1CCC(NC(=O)C(NS(=O)(=O)c2ccc3c(c2)CCN3C(=O)CC)C(C)C)CC1` (stereo not drawn), for which the inhibition is 2.67%.

As for `Oc1ccc2ccccc2c1C=Nc1ccccc1`, the inhibition is -17.1%.

For `CC1(OC(=O)CCc2ccccc2)C(=O)C=C2C=C(c3ccc(C#N)cc3)N(CCc3ccccn3)C=C2C1=O` (stereo not drawn), the inhibition is 32.3% (active).

With `COc1ccccc1C1/C(=C(/O)c2ccc(C)cc2)C(=O)C(=O)N1Cc1ccco1` (stereo not drawn), the inhibition is -0.55%.

For `COc1ccc(NC(=O)c2ccccc2CC[N+](=O)[O-])cc1`, the inhibition is -4.4%.

Regarding `COc1ccc(Nc2nc(N)nc(CSC(=S)N3CCC(C)CC3)n2)cc1`, the inhibition was -5.99%.

In the case of `CN1/C(=C\C(=O)c2oc3ccccc3c2N)C(C)(C)c2ccccc21`, the inhibition was -9.12%.

On to `O=C1CN(C(=O)CN2C(=O)NC3(CCCCC3)C2=O)c2ccccc2N1`, for which the inhibition was -8.11%.

As for `CC(C)OCCCNc1nc2c(c(=O)n(Cc3ccccc3F)c(=O)n2C)n1C`, the inhibition was -4.4%.

On to `O=C(Nn1c(-c2ccc(Cl)cc2)nc2ccccc2c1=O)c1cccnc1Cl`, for which the inhibition was -7.54%.

On to `C[N+](C)(C)CCNC(=O)c1c(O)c2c([nH]c1=O)CCCC2`, for which the inhibition is 31.8% (active).

`COc1ccc(N2C(=O)CC(SC(C)C)C2=O)cc1` (stereo not drawn): the inhibition is -5.28%.

As for `NC(N)=N/N=C/c1ccc(Cl)c([N+](=O)[O-])c1`, the inhibition is 3.52%.

As for `CC1=C(C)C(=O)OC(C(C)C2CCC3C4CC=C5CC(OC6OC(COC7OC(CO)C(O)C(O)C7O)C(O)C(O)C6O)CC(O)C5(C)C4CCC23C)C1` (stereo not drawn), the inhibition is -3.03%.

For `CCN(CC)CC(=O)c1c[nH]c2ccc(OC)cc12`, the inhibition is 68.2% (active).

As to `CCOC(=O)C1(O)CC(C)=NN1C(=O)c1cccc(Br)c1` (stereo not drawn), the inhibition is -4.11%.

As for `COc1ccc(NC(=O)CCN2CCCC2)c(OC)c1`, the inhibition was -2.15%.

Take `COc1ccc(SCCN2CCN(CC(C)C)CCC2=O)cc1`: the inhibition was -5.09%.

`O=c1[nH]n(-c2ccc([N+](=O)[O-])cc2)c(=O)c2ccccc12`: the inhibition is 43.7% (active).

In the case of `CCOC(=O)c1ccc(S(=O)(=O)N(CCO)Cc2cc3cc(OC)c(OC)cc3[nH]c2=O)cc1`, the inhibition was -9.36%.

`O=C(Nc1ccccc1)O/N=C1/CCCc2occc21`: the inhibition was -10.7%.

With `O=C(COC(=O)c1ccc(F)cc1F)Nc1ncccn1`, the inhibition is -18.8%.

On to `COc1ccc(OC)c(NC(=O)CCN2CCC(C)CC2)c1`, for which the inhibition is 43.5% (active).

For the molecule `C=CCN1CC(C)/C(=N\O)CC1C` (stereo not drawn), the inhibition is -0.6%.

Regarding `Cc1ccc(S(=O)(=O)N(c2cccc(C)c2)C2CCS(=O)(=O)C2)cc1` (stereo not drawn), the inhibition is -5.65%.

As for `COc1cc(OC)cc(C(=O)OCC(=O)Nc2sccc2C(N)=O)c1`, the inhibition is -13.4%.

Regarding `COCCOC(=O)c1sc(=S)n(CCOC)c1N`, the inhibition was 46.2% (active).

On to `O=C(CN1C(=O)/C(=C\c2ccc(C(F)(F)F)cc2)Sc2ccccc21)NCc1ccco1`, for which the inhibition is -2.69%.

For the molecule `NC(N)=N/N=C/c1ccc(OCc2ccc(Cl)cc2Cl)cc1`, the inhibition is 103% (active).

As to `CN1CCN(S(=O)(=O)c2ccc(NC(=S)NC(=O)C3CC3)cc2)CC1`, the inhibition is 5.87%.

As to `Cc1ccc(O)c(NC(=S)NC(=O)COc2ccc(Br)cc2)c1`, the inhibition was -10.4%.

Regarding `COC(=O)CSc1nccc(-c2cccs2)n1`, the inhibition was 57.9% (active).

Take `O=[N+]([O-])c1cccc(-c2nnc3c4ccccc4c4ccccc4n23)c1`: the inhibition was -1.55%.

In the case of `CCOc1cc(NC(=S)NCc2ccco2)c(OCC)cc1NC(=O)c1ccco1`, the inhibition is 4.63%.

Turning to `CCCSc1ncccc1C(=O)O`, the inhibition is -1.29%.

`N#C/C(=C/c1ccc(N2CCCCC2)o1)C(=O)NCCc1c[nH]c2ccccc12`: the inhibition was 41.9% (active).

In the case of `O=C(COc1ccc([N+](=O)[O-])cc1Cl)Nn1cnnc1`, the inhibition is -5.37%.

With `COC(C[C@@H](O)[C@H](C)[C@H](O)COCc1ccccc1)OC`, the inhibition is -7.85%.

Regarding `Cc1noc(C)c1-c1nc(CSc2ccc(Cl)cc2)no1`, the inhibition is -18.6%.

As for `Cc1cc(=O)[nH]c(SCC(=O)N2c3ccccc3CC2C)n1` (stereo not drawn), the inhibition is 42.8% (active).

Regarding `Cc1nc2ncnn2c(C)c1CCC(=O)N1CCN(C(=O)c2ccco2)CC1`, the inhibition is 2.67%.

For the molecule `Cc1ccnc(-n2sc3ccccc3c2=O)n1`, the inhibition was 35% (active).

`Cc1cc(C)cc(OCC(=O)Nc2ccc(S(=O)(=O)Nc3ccccn3)cc2)c1`: the inhibition is -4.16%.

Turning to `C/C=C(\C)C(=O)N1CC2(CC(c3cccc(NC(=O)CCCCC)c3)=NO2)C[C@@H]1C(N)=O` (stereo partly drawn), the inhibition was -4.05%.

As to `COc1ccccc1C1/C(=C(/O)c2ccc(OC(C)C)cc2)C(=O)C(=O)N1c1cc(C)on1` (stereo not drawn), the inhibition is 54.4% (active).

For `CCN(CC)CCn1cnc2c1c(=O)n(CCOC(=O)c1cc(OC)c(OC)c(OC)c1)c(=O)n2C`, the inhibition was -17%.

For `CN(C)C(CNC(=O)Cc1ccc([N+](=O)[O-])cc1)c1ccccc1` (stereo not drawn), the inhibition was -9.03%.

On to `Cc1ccc(C)c(CSc2nc(-c3ccco3)nc3c2c(=O)n(C)c(=O)n3C)c1`, for which the inhibition is -1.58%.

With `CCOC(=O)N1CCN(CCC(=O)Nc2cc(OC)ccc2OC)CC1`, the inhibition was 3.79%.

With `COc1ccc(CN2CCOC2=O)cc1OC`, the inhibition was -11.8%.

On to `O=C1/C(=C/c2coc3ccc(O)cc3c2=O)SC(=S)N1c1ccccc1`, for which the inhibition was -31.6%.

In the case of `CC1=C/C(=N\S(=O)(=O)c2ccccc2)C(C(C)C)=CC1=O`, the inhibition is -6.28%.

`COc1ccc(-c2csc3nc(-c4ccccc4F)oc(=O)c23)cc1OC`: the inhibition was 89.6% (active).

Turning to `COc1ccc2[nH]c3ccc(OC)cc3c2c1`, the inhibition was -9.23%.

With `CCN(C(=O)CN1CCN(Cc2ccccc2)CC1)c1c(N)n(Cc2ccccc2)c(=O)[nH]c1=O`, the inhibition was -14.8%.

For the molecule `CSCCNCc1cn(-c2ccc(F)cc2F)nc1-c1ccccc1C`, the inhibition was 30.6% (active).

Regarding `COC(=O)c1sc(NC(=S)NC(=O)c2ccc(C)cc2)nc1C`, the inhibition is -24.1%.

As for `COc1ccc(N2C(=O)C(Cc3ccccc3)NC2=S)cc1` (stereo not drawn), the inhibition is -10.2%.

With `O=[N+]([O-])c1ccccc1NCc1ccc(Cl)cc1`, the inhibition is 10.1%.

For the molecule `CC(=O)NCCn1c(SCC(=O)Nc2ccc(C)cc2)nc2ccccc2c1=O`, the inhibition was 1.49%.

`CCOC(=O)Cn1nnnc1C`: the inhibition was 6.81%.

With `CC(=O)Nc1nc(C)c(-c2csc(Nc3ccc(S(N)(=O)=O)cc3)n2)s1`, the inhibition is -21.6%.

Regarding `O=C(COc1ccc2oc3c(c2c1)CCCC3)Nc1ccccn1`, the inhibition was 178% (active).

`COc1ccc(C)cc1NC(=O)c1ccc(-c2ccc(C(C)=O)cc2)o1`: the inhibition was -8.08%.

Take `CCOC(=O)C1CCN(c2ncnc3c2c(-c2ccccc2)cn3-c2ccc(C)cc2)CC1`: the inhibition was -0.04%.

On to `Cc1ccc(C)c2[nH]c(=O)c(CN(Cc3cccnc3)C(=S)NCc3ccco3)cc12`, for which the inhibition is 40.3% (active).

On to `Cc1ccccc1CSc1nnc(CCCCCNC(=O)OC(C)(C)C)o1`, for which the inhibition was -9.1%.

For `COc1ccc(C(=O)O/N=C(\N)Cc2ccc(Cl)cc2Cl)cc1OC`, the inhibition is -5.94%.

As for `O=C(Nc1ccc(S(=O)(=O)N2CCOCC2)cc1)c1ccc2ncsc2c1`, the inhibition is -9.71%.

Regarding `O=C(Nc1ccccc1)N(Cc1cccnc1)Cc1ccco1`, the inhibition was -9.87%.

For the molecule `CC1CC(NC(=O)/C(C#N)=C/c2ccc[nH]2)CC(C)(C)C1` (stereo not drawn), the inhibition was -2.3%.

Regarding `Cc1ncn2cc(-c3ccc(Cl)cc3Cl)[nH]c(=O)c12`, the inhibition was 0.92%.

Take `Cc1ccnc(NS(=O)(=O)c2ccc(NC(=O)c3ccc(S(=O)(=O)N(C)C)cc3)cc2)n1`: the inhibition was 93.9% (active).

In the case of `O=S1(=O)CC/C(=N\Nc2ccc(F)cc2)c2ccsc21`, the inhibition was -3.38%.

For the molecule `CC/C(O)=N\S(=O)(=O)c1ccc(N=NN(C)C)cc1`, the inhibition was -7.34%.

Consider `CC1=CC(C)(C)NC(=S)N1NC(=O)c1ccccc1Cl`, for which the inhibition is -1.05%.

As for `Cc1cccc(N2CC(C)Cn3c2nc2c3c(=O)n(CC(=O)OCc3ccccc3)c(=O)n2C)c1` (stereo not drawn), the inhibition was -39.9%.

One may read the inhibition as the drop in the measured response relative to a control, in per cent.
